# Assay results from PubChem BioAssay AID1159580 (chemical genetic matrix, 2015).
# Screen size: about 5,500 compounds; about 2,000 (36%) were called active. Another 18% or so got no clear call; they are omitted. The list shows a part of the results. A number with no mark means an inactive call. No stated cut-off is given here; in the data, active means normalized growth mostly below about 0.91 (no sharp cut-off); inconclusive means no clear call, values can overlap the other calls; inactive means mostly above about 0.92.
# Experiment: chemical genetic growth profiling, strain panel (AID 1159580);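 further: tested at 20 µM; growth read once vehicle control cultures reached saturation at 30 °C; 1 = growth at the plate median or of vehicle wells; lower values mean less growth of the strain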
# Settings: S. cerevisiae deletion strains, growth OD
# [1] = locus YAL021C, strain ccr4, active compounds read low
# [2] = locus YAL026C, strain drs2, active compounds read low
# [3] = locus YAL030W, strain snc1, active compounds read low
# [4] = locus YBL061C, strain skt5, active compounds read low
# [5] = locus YBR009C, strain hhf1, active compounds read low
# [6] = locus YBR023C, strain chs3, active compounds read low
# [7] = locus YBR171W, strain sec66, active compounds read low
# [8] = locus YBR231C, strain swc5, active compounds read low
# [9] = locus YBR279W, strain paf1, active compounds read low
# [10] = locus YCL011C, strain gbp2, active compounds read low
# [11] = locus YCL016C, strain dcc1, active compounds read low
# [12] = locus YCL061C, strain MRC1, active compounds read low
# [13] = locus YCL069W, strain vba3, active compounds read low
# [14] = locus YCR088W, strain abp1, active compounds read low
# [15] = locus YDL005C, strain med2, active compounds read low
# [16] = locus YDL040C, strain nat1, active compounds read low
# [17] = locus YDR001C, strain nth1, active compounds read low
# [18] = locus YDR069C, strain doa4, active compounds read low
# [19] = locus YDR137W, strain rgp1, active compounds read low
# [20] = locus YDR159W, strain sac3, active compounds read low
# [21] = locus YDR297W, strain sur2, active compounds read low
# [22] = locus YDR334W, strain swr1, active compounds read low
# [23] = locus YDR335W, strain msn5, active compounds read low
# [24] = locus YDR392W, strain spt3, active compounds read low
# [25] = locus YEL003W, strain gim4, active compounds read low
# [26] = locus YEL037C, strain rad23, active compounds read low
# [27] = locus YEL061C, strain CIN8 (second series), active compounds read low
# [28] = locus YER015W, strain faa2, active compounds read low
# [29] = locus YER016W, strain bim1, active compounds read low
# [30] = locus YER111C, strain swi4, active compounds read low
# [31] = locus YER155C, strain BEM2 (second series), active compounds read low
# [32] = locus YFR010W, strain ubp6, active compounds read low
# [33] = locus YGL167C, strain pmr1, active compounds read low
# [34] = locus YGL173C, strain kem1, active compounds read low
# [35] = locus YGL227W, strain vid30, active compounds read low
# [36] = locus YGL240W, strain doc1, active compounds read low
# [37] = locus YGL253W, strain hxk2, active compounds read low
# [38] = locus YHR013C, strain ard1, active compounds read low
# [39] = locus YHR027C, strain rpn1, active compounds read low
# [40] = locus YHR142W, strain chs7, active compounds read low
# [41] = locus YJL092W, strain hpr5, active compounds read low
# [42] = locus YJL095W, strain BCK1 (second series), active compounds read low
# [43] = locus YJL115W, strain asf1, active compounds read low
# [44] = locus YJL129C, strain trk1, active compounds read low
# [45] = locus YJL154C, strain vps35, active compounds read low
# [46] = locus YJL164C, strain tpk1, active compounds read low
# [47] = locus YJL166W, strain qcr8, active compounds read low
# [48] = locus YKL160W, strain elf1, active compounds read low
# [49] = locus YKR026C, strain gcn3, active compounds read low
# [50] = locus YKR091W, strain srl3, active compounds read low
# [51] = locus YLL001W, strain dnm1, active compounds read low
# [52] = locus YLL026W, active compounds read low
# [53] = locus YLL041C, strain sdh2, active compounds read low
# [54] = locus YLR027C, strain aat2, active compounds read low
# [55] = locus YLR221C, strain rsa3, active compounds read low
# [56] = locus YLR258W, strain gsy2, active compounds read low
# [57] = locus YLR262C, strain YPT6 (second series), active compounds read low
# [58] = locus YLR320W, strain mms22, active compounds read low
# [59] = locus YLR342W, strain FKS1, active compounds read low
# [60] = locus YLR357W, strain rsc2, active compounds read low
# [61] = locus YLR370C, strain arc18, active compounds read low
# [62] = locus YLR384C, strain iki3, active compounds read low
# [63] = locus YML120C, strain ndi1, active compounds read low
# [64] = locus YMR058W, strain fet3, active compounds read low
# [65] = locus YMR125W, strain sto1, active compounds read low
# [66] = locus YMR129W, active compounds read low
# [67] = locus YMR205C, strain PFK2, active compounds read low
# [68] = locus YMR231W, strain pep5, active compounds read low
# [69] = locus YNL071W, strain lat1, active compounds read low
# [70] = locus YNL209W, strain ssb2, active compounds read low
# [71] = locus YNL248C, strain rpa49, active compounds read low
# [72] = locus YNL322C, strain KRE1 (second series), active compounds read low
# [73] = locus YNR049C, strain mso1, active compounds read low
# [74] = locus YOR001W, strain rrp6, active compounds read low
# [75] = locus YOR070C, strain gyp1, active compounds read low
# [76] = locus YOR080W, strain dia2, active compounds read low
# [77] = locus YOR083W, strain WHI5, active compounds read low
# [78] = locus YOR106W, strain vam3, active compounds read low
# [79] = locus YOR265W, strain rbl2, active compounds read low
# [80] = locus YOR270C, strain vph1, active compounds read low
# [81] = locus YOR290C, strain snf2, active compounds read low
# [82] = locus YPL051W, strain arl3, active compounds read low
# [83] = locus YPL078C, strain atp4, active compounds read low
# [84] = locus YPL106C, strain sse1, active compounds read low
# [85] = locus YPL240C, strain hsp82, active compounds read low
smiles,measurement,setting,value
CC(=O)[C@H]1CCC2C3CC=C4C[C@@H](OS(=O)(=O)O)CC[C@]4(C)C3CC[C@@]21C (stereo partly drawn),normalized growth,"locus YAL040C, strain CLN3, active compounds read low",0.959
same,normalized growth,"locus YCL061C, strain MRC1 (second series), active compounds read low",0.981
same,normalized growth,"locus YDR363W, strain ESC2, active compounds read low",1.01
same,normalized growth,"locus YER002W, strain NOP16, active compounds read low",0.979
same,normalized growth,"locus YMR263W, strain SAP30, active compounds read low",0.978
same,normalized growth,"locus YMR307W, strain GAS1, active compounds read low",0.997
same,normalized growth,"locus YNL175C, strain NOP13, active compounds read low",0.988
same,normalized growth,"locus YNL197C, strain WHI3, active compounds read low",1
same,normalized growth,"locus YNL224C, strain SQS1, active compounds read low",0.984
same,normalized growth,"locus YNL322C, strain KRE1, active compounds read low",0.964
same,normalized growth,"locus YOR083W, strain WHI5 (second series), active compounds read low",0.975
same,normalized growth,"locus YPL241C, strain CIN2, active compounds read low",0.984
CC(=O)OCC(=O)[C@@]1(O)CCC2C3CC[C@@H]4C[C@H](O)CC[C@]4(C)C3C(=O)C[C@@]21C (stereo partly drawn),normalized growth,[1],1.02
same,normalized growth,[2],1.01
same,normalized growth,[3],1.02
same,normalized growth,[4],1.03
same,normalized growth,[5],1.03
same,normalized growth,[6],1.02
same,normalized growth,[7],1.03
same,normalized growth,[8],1.02
same,normalized growth,[9],1.03
same,normalized growth,[10],1.04
same,normalized growth,[11],1.04
same,normalized growth,[12],1.03
same,normalized growth,[13],1.01
same,normalized growth,[14],1.01
same,normalized growth,[15],1.02
same,normalized growth,[16],1.02
same,normalized growth,[17],1.01
same,normalized growth,[18],1.02
same,normalized growth,[19],1.06
same,normalized growth,[20],1.01
same,normalized growth,"locus YDR195W, strain ref2",0.988
same,normalized growth,[21],1.01
same,normalized growth,[22],1.01
same,normalized growth,[23],1.01
same,normalized growth,[24],0.983
same,normalized growth,[25],1.01
same,normalized growth,[26],1
same,normalized growth,[27],1.01
same,normalized growth,[28],1.01
same,normalized growth,[29],1.02
same,normalized growth,[30],1.02
same,normalized growth,[31],1.03
same,normalized growth,[32],1.01
same,normalized growth,[33],1.01
same,normalized growth,[34],1.03
same,normalized growth,[35],1.02
same,normalized growth,[36],1.03
same,normalized growth,[37],1.01
same,normalized growth,[38],1.03
same,normalized growth,[39],1.01
same,normalized growth,[40],1.02
same,normalized growth,[41],1.01
same,normalized growth,[42],1.02
same,normalized growth,[43],1.02
same,normalized growth,[44],1.05
same,normalized growth,[45],1.01
same,normalized growth,[46],1.03
same,normalized growth,[47],1.03
same,normalized growth,"locus YJL187C, strain SWE1, active compounds read low",1.02
same,normalized growth,[48],1.03
same,normalized growth,[49],1.01
same,normalized growth,[50],1.02
same,normalized growth,[51],1.03
same,normalized growth,[52],1.02
same,normalized growth,[53],1.01
same,normalized growth,[54],1.02
same,normalized growth,[55],1.05
same,normalized growth,[56],1.02
same,normalized growth,[57],1.04
same,normalized growth,[58],1.07
same,normalized growth,[59],1.01
same,normalized growth,[60],1.03
same,normalized growth,[61],1.02
same,normalized growth,[62],1.02
same,normalized growth,[63],1.01
same,normalized growth,[64],1.01
same,normalized growth,[65],1.02
same,normalized growth,[66],1.01
same,normalized growth,[67],1.03
same,normalized growth,[68],1.01
same,normalized growth,[69],1.02
same,normalized growth,[70],1.02
same,normalized growth,[71],1.01
same,normalized growth,[72],1.03
same,normalized growth,[73],1.01
same,normalized growth,[74],1.01
same,normalized growth,[75],1.02
same,normalized growth,[76],1.02
same,normalized growth,[77],1.04
same,normalized growth,[78],1.02
same,normalized growth,[79],1.02
same,normalized growth,[80],1.03
same,normalized growth,[81],1
same,normalized growth,[82],1.02
same,normalized growth,[83],1.02
same,normalized growth,[84],1.07
same,normalized growth,[85],1.02
CC(=O)OCC(=O)[C@H]1CCC2C3CC=C4C[C@@H](O)CC[C@]4(C)C3CC[C@@]21C (stereo partly drawn),normalized growth,[1],1.04
same,normalized growth,[2],0.971
same,normalized growth,[3],0.993
same,normalized growth,[4],0.969
same,normalized growth,[5],0.819 (active)
same,normalized growth,[6],0.97
same,normalized growth,[7],1
same,normalized growth,[8],0.894 (active)
same,normalized growth,[9],0.998
same,normalized growth,[10],0.858 (active)
same,normalized growth,[11],0.983
same,normalized growth,[12],0.893 (active)
same,normalized growth,[13],0.893 (active)
same,normalized growth,[14],0.965
same,normalized growth,[15],0.885 (active)
same,normalized growth,[16],1.01
same,normalized growth,[17],1.01
same,normalized growth,[18],1.02
same,normalized growth,[19],0.742 (active)
same,normalized growth,[20],0.753 (active)
same,normalized growth,"locus YDR195W, strain ref2",1.4 [resistant] (active)
same,normalized growth,[21],1.02
same,normalized growth,[22],1.01
same,normalized growth,[23],0.908 (active)
same,normalized growth,[24],0.142 (active)
same,normalized growth,[25],0.894 (active)
same,normalized growth,[26],0.999
same,normalized growth,[27],0.945
same,normalized growth,[28],1.01
same,normalized growth,[29],0.967
same,normalized growth,[30],0.986
same,normalized growth,[31],0.337 (active)
same,normalized growth,[32],0.976
same,normalized growth,[33],1
same,normalized growth,[34],0.953
same,normalized growth,[35],0.935
same,normalized growth,[36],0.927
same,normalized growth,[37],0.937
same,normalized growth,[38],0.87
same,normalized growth,[39],1.05
same,normalized growth,"locus YHR030C, strain SLT2, active compounds read low",0.896
same,normalized growth,"locus YHR079C, strain IRE1, active compounds read low",0.915
same,normalized growth,[40],0.593 (active)
same,normalized growth,[41],0.931
same,normalized growth,[42],0.97
same,normalized growth,"locus YJL095W, strain BCK1, active compounds read low",0.956
same,normalized growth,[43],1.02
same,normalized growth,[44],0.696 (active)
same,normalized growth,[45],1.01
same,normalized growth,[46],0.853 (active)
same,normalized growth,[47],0.826 (active)
same,normalized growth,"locus YJR066W, strain TOR1, active compounds read low",0.913
same,normalized growth,[48],0.946
same,normalized growth,[49],1.01
same,normalized growth,[50],1.02
same,normalized growth,[51],0.829 (active)
same,normalized growth,[52],0.935
same,normalized growth,[53],1.07 [resistant] (active)
same,normalized growth,[54],0.921 (active)
same,normalized growth,"locus YLR113W, strain HOG1, active compounds read low",0.882
same,normalized growth,[55],0.816 (active)
same,normalized growth,[56],0.963
same,normalized growth,[57],0.583 (active)
same,normalized growth,[58],0.435 (active)
same,normalized growth,[59],0.762 (active)
same,normalized growth,[60],1.04
same,normalized growth,[61],1
same,normalized growth,[62],1.02
same,normalized growth,[63],0.805 (active)
same,normalized growth,[64],0.924
same,normalized growth,[65],0.829 (active)
same,normalized growth,[66],0.998
same,normalized growth,[67],0.833 (active)
same,normalized growth,[68],1.02
same,normalized growth,[69],0.175 (active)
same,normalized growth,"locus YNL183C, strain NPR1, active compounds read low",0.956
same,normalized growth,[70],1.08 [resistant] (active)
same,normalized growth,[71],0.899
same,normalized growth,[72],1.02
same,normalized growth,[73],0.991
same,normalized growth,[74],1.02
same,normalized growth,[75],1.03
same,normalized growth,[76],1.01
same,normalized growth,[77],0.885 (active)
same,normalized growth,[78],0.913
same,normalized growth,"locus YOR231W, strain MKK1, active compounds read low",0.942
same,normalized growth,[79],0.979
same,normalized growth,[80],0.669 (active)
same,normalized growth,[81],0.862 (active)
same,normalized growth,[82],1
same,normalized growth,[83],0.887 (active)
same,normalized growth,[84],1.3 [resistant] (active)
same,normalized growth,[85],1.03
same,normalized growth,"locus YPL256C, strain CLN2, active compounds read low",0.906
